Bioassay records deposited in PubChem BioAssay by The Scripps Research Institute Molecular Screening Center.
S1P4 ag: S1P4 receptor agonists, primary screen, cell-based | 220,000 compounds, 0.35% hits | activation, % at 4.98 µM | S1P4-expressing cell line, agonist reporter assay; in the data active = activation above about 11%
S1P3 antagonist: S1P3 receptor antagonists, primary screen, cell-based; Sphingosine 1-phosphate receptor 3 (Homo sapiens), Q99500; CHO S1P3 NFAT-BLA reporter, FRET fluorescence, antagonist mode; inhibition, % at 4.98 µM; 170,000 compounds, 0.27% hits; AID 485, 2006;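 active = inhibition above the plate cutoff, the mean inhibition of test wells on that plate plus 3 SD, cut at about 28% in these data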;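 note: cells challenged with S1P at its EC80 of 0.8 µM; blue over green emission ratio from cleaved BLA substrate after 4 h stimulation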
S1P4 antag: S1P4 receptor antagonists, primary screen, cell-based | Sphingosine 1-phosphate receptor 4 (Homo sapiens), O95977 | S1P4-expressing cells, antagonist mode, reporter read-out | inhibition, % at 4.98 µM | 220,000 compounds, 0.26% hits; in the data active = inhibition above about 29%
GALR2 agonist: GALR2 receptor agonists, primary screen, cell-based | Galanin receptor type 2 (Homo sapiens), O43603 | GALR2-expressing cells, agonist activation read-out | activation, % (test concentration not listed) | 140,000 compounds, 0.48% hits | AID 803, 2007; in the data active = activation above about 5%, passing the limit was not always enough
GALR2 antag: GALR2 antagonists in receptor-expressing cells, primary screen | AID 828, 2007 | inhibition, % at 4 µM | 140,000 compounds, 0.39% hits | antagonist mode; in the data active = inhibition above about 27%;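 note: cells stimulated with galanin 1-16 at roughly its EC80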
S1P4 agonist cf: S1P4 receptor agonists, retest, confirmation, cell-based, high throughput. shares compounds with S1P4 ag. S1P4 agonist cell-based reporter assay. activation, % at 4.98 µM. 740 compounds, 7% hits; in the data active = activation above about 12%
S1P1 agonist: S1P1 receptor agonists, human, counter-screen for S1P4 agonist project, cell-based. 740 compounds, 4% hits. activation, % at 4.98 µM. S1P1 agonist cell-based assay, activation. AID 1563, 2009. shares compounds with S1P4 ag; in the data active = activation above about 21%
Target sequence (P21453 whole entry, looked up): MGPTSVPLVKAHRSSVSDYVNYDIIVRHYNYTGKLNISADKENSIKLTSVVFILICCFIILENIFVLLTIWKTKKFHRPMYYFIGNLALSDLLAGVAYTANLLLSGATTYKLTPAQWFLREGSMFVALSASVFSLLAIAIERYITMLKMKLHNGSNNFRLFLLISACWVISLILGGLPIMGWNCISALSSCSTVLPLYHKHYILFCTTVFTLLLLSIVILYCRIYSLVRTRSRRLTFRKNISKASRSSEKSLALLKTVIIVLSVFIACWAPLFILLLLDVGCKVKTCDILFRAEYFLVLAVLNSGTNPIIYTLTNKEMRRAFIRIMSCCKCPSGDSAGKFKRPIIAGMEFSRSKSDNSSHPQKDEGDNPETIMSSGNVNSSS
Of the large screens only hits and unclear results are named; the others gave an inactive call (follow-up assays come after a bar, where shown). A selection: hits, their analogues and other compounds. The true share with any hit is near 1.3%.

Cc1ccc(NC(=O)C(C)N2CCCC2)cc1Cl (stereo not drawn)	none (no result: GALR2 agonist, GALR2 antag)
NC(=O)CSc1nnc(-c2ccc(S(=O)(=O)N3CCCCC3)cc2)n1-c1ccccc1	none (no result: S1P3 antagonist)
O=C(Cc1ccccc1[N+](=O)[O-])N1CCN(c2ccc(F)cc2)CC1	S1P4 ag 74 (no result: GALR2 agonist, GALR2 antag) | S1P4 agonist cf inactive | S1P1 agonist inactive
CCCCNC(=O)Cc1ccc(Br)cc1	S1P4 ag 13 (no result: GALR2 agonist, GALR2 antag) | S1P4 agonist cf inactive | S1P1 agonist inactive
C=CCN1C(=O)CS/C1=N\S(=O)(=O)c1ccc(Cl)cc1	S1P4 ag 11 | S1P4 agonist cf inactive | S1P1 agonist inactive
CC1(C)CC(NC(=O)c2sc3cc(Cl)ccc3c2Cl)CC(C)(C)N1	none (no result: GALR2 agonist, GALR2 antag)
c1ccc(Cn2c3ccccc3c3nnc(SCCN4CCCCC4)nc32)cc1	none (no result: GALR2 agonist, GALR2 antag)
O=C(c1ccccc1)N(c1ccccc1)C1C=CS(=O)(=O)C1 (stereo not drawn)	none
Cc1c(N/C(=N/S(=O)(=O)c2ccc(F)cc2)c2ccccc2)c(=O)n(-c2ccccc2)n1C	S1P4 ag 14 (no result: GALR2 agonist, GALR2 antag) | S1P4 agonist cf inactive | S1P1 agonist inactive
Cc1cccn2c(=O)c3cc(C#N)c(=NC(=O)c4ccco4)n(Cc4ccco4)c3nc12	none (no result: GALR2 agonist, GALR2 antag)
COc1ccccc1OCC(=O)NCc1nc(-c2ccccc2)no1	S1P4 ag 76 (no result: GALR2 agonist, GALR2 antag) | S1P4 agonist cf inactive | S1P1 agonist inactive
CCOC(=O)c1c(NC(=O)COC(=O)c2cc(OC)c(OC)cc2[N+](=O)[O-])sc(C)c1C	S1P4 ag 17 | S1P4 agonist cf inactive | S1P1 agonist inactive
Oc1cccc(/C=N/Nc2cc(N3CCOCC3)nc(N3CCOCC3)n2)c1	S1P4 ag 13 | S1P4 agonist cf inactive | S1P1 agonist inactive
CN(C1=C(N2CCCCC2)C(=O)c2ccccc2C1=O)c1ccccc1	S1P4 ag 12 (no result: S1P3 antagonist) | S1P4 agonist cf inactive | S1P1 agonist inactive
CC1CCc2ccccc2N1C(N)=Nc1ccccc1 (stereo not drawn)	none (no result: GALR2 agonist, GALR2 antag)
Cc1ccc(/C=N/NC(=O)c2ccc3nc[nH]c3c2)o1	none (no result: GALR2 agonist, GALR2 antag)
O=S(=O)(NC1CCCCC1Nc1ccccc1)c1ccccc1 (stereo not drawn)	S1P4 ag 16 | S1P4 agonist cf inactive | S1P1 agonist inactive
Cn1cc([N+](=O)[O-])c(C(=O)Nc2nc(-c3ccc(Cl)cc3)cs2)n1	none (no result: S1P3 antagonist)
CC(=O)Nc1nn(C)c2nc(C)cc(C)c12	S1P4 ag 28 (no result: GALR2 agonist, GALR2 antag) | S1P4 agonist cf inactive | S1P1 agonist inactive
O=C1C=C(NCc2ccccc2)c2ccccc2C1=O	none (no result: GALR2 agonist, GALR2 antag)
O=C(Nc1ccc2oc(-c3ccccc3)nc2c1)c1ccco1	none
CCOc1ccc(Oc2c(/C=N/NC(=O)COc3ccccc3OC)c(C)nn2-c2ccccc2)cc1	S1P4 ag 22 | S1P4 agonist cf inactive | S1P1 agonist inactive
CCOC(=O)c1c(-n2c(C)cc(C=O)c2C)sc2c1CCCC2	S1P4 ag 16 (no result: S1P3 antagonist) | S1P4 agonist cf 21 | S1P1 agonist inactive
CN(C)S(=O)(=O)N1CCN(c2ccc([N+](=O)[O-])c(N3CCCCC3)c2)CC1	none (no result: GALR2 agonist, GALR2 antag)
Cn1c(CN2CCOCC2)nnc1SCc1cccc(F)c1	none (no result: GALR2 agonist, GALR2 antag)
COc1cc(CNCCO)cc(Cl)c1OCc1ccccc1Cl	S1P4 ag 11 (no result: GALR2 agonist, GALR2 antag) | S1P4 agonist cf inactive | S1P1 agonist inactive
O=S(=O)(NC1CCCC1)c1ccc(S(=O)(=O)NC2CCCC2)cc1	none
COc1ccc(C2c3cc(OC)c(OC)cc3CCN2C2CC(=O)N(c3ccccc3)C2=O)cc1OC (stereo not drawn)	S1P4 ag 18 (no result: S1P3 antagonist) | S1P4 agonist cf inactive | S1P1 agonist inactive
O=S(=O)(NC1CCCCC1NS(=O)(=O)c1ccc(F)cc1)c1ccc(F)cc1 (stereo not drawn)	S1P4 ag 15 | S1P4 agonist cf inactive | S1P1 agonist inactive
CC(C)N1CCN(Cc2cn[nH]c2C2CCCCC2)CC1CCO (stereo not drawn)	none (no result: GALR2 agonist, GALR2 antag)
Oc1ccc(/C=N/Nc2cc(N3CCOCC3)nc(N3CCOCC3)n2)cc1O	none
COc1ccc(CCNCC(=O)Nc2ccc(C)c(S(=O)(=O)N(C)C)c2)cc1OC	none (no result: GALR2 agonist, GALR2 antag)
CCOc1cc(C(N)=O)cc(Cl)c1OCc1ccccc1	S1P4 ag 24 (no result: GALR2 agonist, GALR2 antag) | S1P4 agonist cf inactive | S1P1 agonist inactive
COc1ccc(N=N/C(=C\O)C(=O)c2cccs2)cc1	none (no result: GALR2 agonist, GALR2 antag)
